Laboratory results published in PubChem BioAssay AID1626 (SRMLSC, 2009).
About 2,000 (0.91%) of roughly 220,000 compounds were called active. Not shown: some 2% with an inconclusive outcome. The list is a sample of the results. Measured potencies and affinities stand elsewhere. Values without a mark were called inactive. Cut-off read from the data, not from the text of the source: inconclusive = inhibition above about 80% without an active follow-up result; inactive = below that; test concentration not stated here.

Assay: M. tuberculosis H37Rv growth inhibitors, H37Rv strain (AID 1626);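 note: bacteria incubated seven days before Alamar blue readout; 0% = bacteria only wells and 100% = bacteria with antibiotic wells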
Conditions: stronger effect = higher value, concentration not given here

Structure (SMILES) | inhibition [%]
CC(C)(C)n1cnnc1Sc1ncccc1[N+](=O)[O-] | -0.66
Nc1nnc(Sc2ccc(Cl)cc2[N+](=O)[O-])s1 | 6.61
O=c1ccnc(Sc2ncccc2[N+](=O)[O-])[nH]1 | 7.87
CC(C)(C)c1csc(Sc2ncccc2[N+](=O)[O-])n1 | 7.08
Cc1ccc(N/C=C(\C#N)S(=O)(=O)c2ccccc2)cc1 | 1.01
CC(=O)c1cc(-c2ccc(F)cc2)n(CCC(=O)Nc2cc(C)[nH]n2)c1C | 5.45
Cn1c(N)c(-c2nc3cccnc3n2C)sc1=S | 2.49
Cc1cc(NC(=O)c2ccccc2)n(-c2ccccc2)n1 | -5.06
Cc1cc(NC(=O)c2cccs2)n(-c2nc3ccccc3[nH]2)n1 | 94.8
O=C(Nc1nc2ccccc2[nH]1)c1cccs1 | 56.3
COc1cccc(OC)c1C(=O)Nc1cc(C)nn1-c1nc2ccccc2[nH]1 | 53.2
Cc1cc(NC(=O)c2ccc(C)s2)n(-c2nc3ccccc3[nH]2)n1 | 83.6
CC(=O)Nc1nc2ccccc2[nH]1 | -9.36
COc1ccc(C(=O)Nc2cc(C)nn2-c2nc3ccccc3[nH]2)c(OC)c1 | 57.3
Cc1cc(NC(=O)c2ccccc2F)n(-c2nc3ccccc3[nH]2)n1 | 55.8
OCC1(Cc2ccccc2)CCN(Cc2ccc(C(F)(F)F)cc2)CC1 | 10.2
CC1(C)C(c2ccc(Cl)cc2)=[N+]([O-])C2(CCCC/C2=N\O)N1O (configuration not stated) | 2.14
O=C(N/N=C/c1cc(Br)cs1)c1ccc2c(c1)OCCO2 | 6.73
O=C(CSc1nnc(-c2ccco2)n1CC1CCCO1)c1ccc(F)cc1 (configuration not stated) | -15.7
N#CCSc1nc2ccccc2c(=O)n1CC1CCCC1 | -2.18
CC(Sc1ccc(Br)cc1)C(N)=O (configuration not stated) | -7.76
Cc1nc(N(C)C)c2sc(=S)n(-c3ccccc3)c2n1 | 0.72
C/C(=N\NS(=O)(=O)c1ccc([N+](=O)[O-])cc1)c1ccc(NC(=O)c2ccco2)cc1 | -1.1
C=CCNC(=O)CSc1nnc(-c2ccccc2Br)n1-c1cccc(C(F)(F)F)c1 | 5.16
Cc1cc(NC(=O)c2ccc(F)cc2F)n(-c2nc3ccccc3[nH]2)n1 | 4.49
CCOc1ccccc1OCC(=O)Nc1nc2ccccc2[nH]1 | 9.65

Structure (SMILES) | inhibition [%]
O=C(NCCc1nc2ccccc2[nH]1)c1ccc(Cl)c([N+](=O)[O-])c1 | -1.68
Cc1cc(C)c(OCC(=O)Nc2nc3ccccc3[nH]2)c(C)c1 | 9.75
COc1cc(C(=O)Nc2nc3ccccc3[nH]2)cc(OC)c1OC | 75.8
Cc1cc(NC(=O)/C=C/c2ccccc2Cl)n(-c2nc3ccccc3[nH]2)n1 | 66.7
COc1cccc(C(=O)Nc2nc3ccccc3[nH]2)c1 | 46.1
O=C(Nc1nc2ccccc2[nH]1)c1ccc([N+](=O)[O-])cc1 | 75
COCCn1c(SCC(=O)Nc2sc(C)c(C)c2C#N)nnc1-c1ccc(OC)cc1 | -11.5
CC(C)(C)C1CCc2onc(C(=O)O)c2C1 (configuration not stated) | -7.72
C/C(=N\NC(=O)Cc1c(C)[nH][nH]c1=O)c1ccc2ccccc2c1 | -1.62
CC(C)C(=O)NNC(=O)c1cc2sccc2s1 | -9.47
Cc1cc(Br)c(NC(=O)CCl)c(Br)c1 | 10
CC(=O)Nc1sc(N/N=C\c2ccco2)nc1-c1cccs1 | 2.35
Cc1ccc(CONC(=O)c2ccc(OC(F)F)cc2)cc1 | -0.18
CC1(C)C(c2ccccc2)=[N+]([O-])CN1O | -10.2
Cc1cc(C)n(-c2nc3ccccc3[nH]c2=O)n1 | -9.01
O=S(=O)(N/N=C/c1cccc(OC2CSC2)c1)c1ccccc1 | 2.91
O=C(NCCCN1CCCC1=O)Nc1ccc(Cl)cc1 | -8.24
Cc1c(C(=O)Nc2ccc3c4c(cccc24)CC3)cccc1[N+](=O)[O-] | 13.3
Cc1ccc(-c2cc(C(=O)Nc3nccs3)c3ccccc3n2)o1 | 12.8
O=C(Nc1nc2c(s1)CCCC2)c1cc(-c2ccncc2)nc2ccccc12 | 10.1
O=C(Nc1nc(-c2ccc(F)c(F)c2)cs1)c1cnccn1 | 10.2
O=C(Nc1nccs1)c1cc(-c2ccccc2)nc2ccccc12 | 19
O=C(Nc1nccs1)c1cc(-c2ccncc2)nc2ccccc12 | -1.16
Cc1ccc(-c2cc(C(=O)Nc3ccc(S(=O)(=O)Nc4nccs4)cc3)c3ccccc3n2)c(C)c1 | 69.9
O=C(Nc1nc2c(s1)CCCC2)c1cc(-c2ccccc2)nc2ccccc12 | 14.1
Cc1csc(NC(=O)c2cnccn2)n1 | -4.5
